Experimental data taken from PubChem BioAssay (Tox21).
Where “and” joins values, the source holds several entries; their conditions need not be identical. Equal values may be shown once. Results filed as inconclusive are left out. Where a call stands in place of a potency, no number is given. More than one record can exist for a structure, and the calls need not agree. Calls of active or inactive are those of the source. The call rests on the fitted dose curve; in most records, active means well fitted cell-killing curve with a large enough effect in the repeat runs; inconclusive means weak or mixed curves, or effect the other way; inactive means no such curve, though single readings can be large or run the other way.
Potency means the concentration at half of the fitted maximal effect.

Assay: Caspase-3/7 induction in CHO-K1 cells by small molecules, qHTS cell viability counter screen (AID 1346979); further: nearly all actives have a fitted effect of over 35% in size
Details: CellTiter-Fluor fluorescence, 17 h; series mostly up to 92.4 µM; activity change, negative = cytotoxicity: at the top concentration
From the text: National Center for Advancing Translational Sciences [NCATS]
NIH Chemical Genomics Center [NCGC]
U.S. Environmental Protection Agency [EPA]
National Institutes of Environmental Health Sciences [NIEHS]
National Toxicology Program [NTP]
U.S. Food and Drug Administration [FDA]
Apoptosis is a process of programmed cell death and plays a central role in the development of multicellular organisms. It is a highly regulated process and induces cell death by activating caspases, which are the members of cysteine aspartic acid-specific protease (caspase) family. Caspases involved in apoptosis are classified by their mechanism of action as initiator caspases (caspase-2, -8, -9 and -10) and executioner caspases (caspase-3, -6, and -7). Inhibition of apoptosis results in number of cancers, autoimmune diseases, inflammatory diseases and viral infection. To identify small molecule compounds that induce apoptosis, a homogeneous, luminescent Caspase-Glo 3/7 assay was used. Wild type CHO-K1 cells were used to screen Tox21 libraries for identifying caspase-3/7 activity inducers. Also cytotoxicity of the compounds was tested in parallel by measuring the cell viability using CellTiter-Fluor assay system in the same wells.
Tox21 Assay Protocol Summary:
CHO-K1 cells were dispensed at 1,500 per well in 5uL of culture medium into white solid bottom 1536-well plates (Corning Life Sciences, Corning, NY) using a Multidrop Combi (Thermo Scientific, Waltham, MA) dispenser. The assay plates were incubated at 37 C and 5% CO2 for 5hr, and then 23nL of compounds dissolved in DMSO and positive control were transferred using a Pintool station (Wako, San Diego, CA). The assay plates were incubated at 37C and 5% CO2 for 17hr. For cytotoxicity read, after 16hr incubation at 37C, 1uL CellTiter-Fluor reagent (Promega Corporation, Madison, WI) was added to each well of the assay plates using Flying Reagent Dispenser (FRD, Aurora Discovery, San Diego, CA). After 1hr incubation at 37C and 5% CO2, the fluorescence signal was quantified using a ViewLux plate reader (PerkinElmer, Shelton, CT).
For `COP(=O)(OC)C(O)C(Cl)(Cl)Cl` (stereo not given), the Potency was “inactive”. For `C=CCOC(Cn1ccnc1)c1ccc(Cl)cc1Cl` (stereo not given), the Potency was 48.7 µM (active) and 38.6 µM (active). For `O=C(O)CCl`, the Potency was “inactive”. With `OCCOc1ccccc1` the Potency was “inactive”. For `CCCn1cc[n+](C)c1`, the Potency was “inactive”. With `CCCCCCCCn1cc[n+](C)c1` the Potency was 54.1 µM (active) and 49 µM (active) and 55 µM (active). In the case of `O=c1nc(O)n(Cl)c(=O)n1Cl`, the Potency is reported as “inactive”. With `CCn1cc[n+](C)c1C` the Potency was “inactive”. For `CCCCCCCCCCCC(=O)O`, the Potency was “inactive”. With `Nc1ccc(Cl)cc1` the Potency was “inactive”. In the case of `O=C(O)COc1ccc(Cl)cc1Cl`, the Potency is reported as “inactive”. For `CC[N+]1(C)CCCC1`, the Potency was “inactive”. With `Cc1cc(-c2ccc(N)c(C)c2)ccc1N` the Potency was “inactive”. For `C[N+](C)(C)Cc1ccccc1`, the Potency was “inactive”. In the case of `Cc1cc(Cl)ccc1OCC(=O)O`, the Potency is reported as “inactive”. For `Oc1ccccc1-c1ccccc1`, the Potency was “inactive”. With `O=C(O)C(Cl)(Cl)Cl` the Potency was “inactive”. With `CCCC[n+]1cccc(C)c1` the Potency was “inactive”. With `CCC(=O)C(CC(C)N(C)C)(c1ccccc1)c1ccccc1` (stereo not given) the Potency was “inactive”. In the case of `CCCCn1cc[n+](C)c1C`, the Potency is reported as “inactive”. For `C[C@]12CCC(=O)C=C1CC[C@@H]1[C@@H]2CC[C@]2(C)C(=O)CC[C@@H]12`, the Potency was 23.9 µM (active) and inactive. With `O=[N+]([O-])O` the Potency was “inactive”. For `CCOP(=S)(OCC)Oc1ccc2c(C)c(Cl)c(=O)oc2c1`, the “activity change, negative = cytotoxicity” value was -4.32% [at 42.5 µM] (inactive). In the case of `CC[n+]1ccccc1`, the Potency is reported as “inactive and 763 nM (active)”. With `COP(=O)(OC)OC=C(Cl)Cl` the Potency was “inactive”. In the case of `CN(C)[C@@H]1C(=O)C(C(N)=O)=C(O)[C@@]2(O)C(=O)C3=C(O)c4c(O)cccc4[C@@](C)(O)[C@H]3[C@H](O)[C@@H]12`, the Potency is reported as “inactive”. With `CCC[N+]1(C)CCCC1` the Potency was “inactive”. For `O=C(O)c1nc(Cl)ccc1Cl`, the Potency was “inactive”. With `CCCC[n+]1ccccc1` the Potency was “inactive”. In the case of `CCCC[n+]1ccccc1C`, the Potency is reported as “inactive”. For `COc1ccc(N)cc1`, the Potency was “inactive”. With `CC[N+](CC)(CC)CC` the Potency was “inactive”. For `O=C(O)CC(O)(CC(=O)O)C(=O)O`, the Potency was “inactive”. In the case of `CCCCCCn1cc[n+](C)c1`, the Potency is reported as “inactive”. In the case of `CCCC[N+]1(C)CCCCC1`, the Potency is reported as “inactive”. In the case of `COc1ccccc1N`, the Potency is reported as “inactive”. In the case of `O=P1(N(CCCl)CCCl)NCCCO1` (stereo not given), the Potency is reported as “inactive”. In the case of `CCC[N+]1(C)CCCCC1`, the Potency is reported as “inactive”. For `O=C(O)c1ccccc1O`, the Potency was “inactive”. With `C1CCC(NC2CCCCC2)CC1` the Potency was “inactive”.
